# Source: paper PMC5540273 (PLoS ONE, 2017)
# Where two headings read alike, the source gives them in different places.
# Tests used:
# Conditions in all cases: n = 1
# STK16 = test system: STK16
# STK33 = test system: STK33
# STK35 = test system: STK35
# STK36 = test system: STK36
# STK39 = test system: STK39
# SYK = test system: SYK
# SgK110 = test system: SgK110
# TAK1 = test system: T1, TAK1
# T1 construct: gene MAP3K7
# TAOK1 = test system: TAOK1
# TAOK2 = test system: TAOK2
# TAOK3 = test system: TAOK3
# TBK1 = test system: TBK1
# TEC = test system: TEC
# TESK1 = test system: TESK1
# TGFBR1 = test system: TGFBR1
# TGFBR2 = test system: TGFBR2
# TIE1 = test system: TIE1
# TIE2 = test system: T2, TIE2
# T2 construct: gene TEK
# TLK1 = test system: TLK1
# TLK2 = test system: TLK2
# [1] = concentration: 1 μM, replicates: in singlicate
# 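Also: KINOMEscan kinase panel screen.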
compound,measurement,setting,value
CC(C)(C)c1ccc(C(=O)Nc2cn3cc(-c4cccnc4)ccc3n2)cc1,%Inh,STK16; [1],27%
same,%Inh,STK33; [1],6%
same,%Inh,STK35; [1],0%
same,%Inh,STK36; [1],4%
same,%Inh,STK39; [1],0%
same,%Inh,SYK; [1],0%
same,%Inh,SgK110; [1],0%
same,%Inh,TAK1; [1],11%
same,%Inh,TAOK1; [1],0%
same,%Inh,TAOK2; [1],2%
same,%Inh,TAOK3; [1],0%
same,%Inh,TBK1; [1],40%
same,%Inh,TEC; [1],10%
same,%Inh,TESK1; [1],4%
same,%Inh,TGFBR1; [1],1%
same,%Inh,TGFBR2; [1],7%
same,%Inh,TIE1; [1],4%
same,%Inh,TIE2; [1],27%
same,%Inh,TLK1; [1],46%
same,%Inh,TLK2; [1],5%
Cc1ccc(NC(=O)Nc2cccc(C(F)(F)F)c2)cc1 [GSK955403],%Inh,STK16; 1 µM,30%
same,%Inh,STK33; 1 µM,0%
same,%Inh,STK35; 1 µM,0%
same,%Inh,STK36; 1 µM,10%
same,%Inh,STK39; 1 µM,3%
same,%Inh,SYK; 1 µM,19%
same,%Inh,SgK110; 1 µM,0%
same,%Inh,TAK1; 1 µM,13%
same,%Inh,TAOK1; 1 µM,0%
same,%Inh,TAOK2; 1 µM,0%
same,%Inh,TAOK3; 1 µM,0%
same,%Inh,TBK1; 1 µM,33%
same,%Inh,TEC; 1 µM,7%
same,%Inh,TESK1; 1 µM,36%
same,%Inh,TGFBR1; 1 µM,6%
same,%Inh,TGFBR2; 1 µM,0%
same,%Inh,TIE1; 1 µM,13%
same,%Inh,TIE2; 1 µM,38%
same,%Inh,TLK1; 1 µM,20%
same,%Inh,TLK2; 1 µM,3%
Cc1cc(-c2ccc3c(c2)CC[C@@H](N[C@@H](C)c2ccccc2)C3)cnc1N.Cl [GW412617],%Inh,STK16; [1],22%
same,%Inh,STK33; [1],7%
same,%Inh,STK35; [1],10%
same,%Inh,STK36; [1],0%
same,%Inh,STK39; [1],1%
same,%Inh,SYK; [1],35%
same,%Inh,SgK110; [1],0%
same,%Inh,TAK1; [1],42%
same,%Inh,TAOK1; [1],14%
same,%Inh,TAOK2; [1],0%
same,%Inh,TAOK3; [1],14%
same,%Inh,TBK1; [1],11%
same,%Inh,TEC; [1],1%
same,%Inh,TESK1; [1],11%
same,%Inh,TGFBR1; [1],0%
same,%Inh,TGFBR2; [1],20%
same,%Inh,TIE1; [1],35%
same,%Inh,TIE2; [1],0%
same,%Inh,TLK1; [1],4%
same,%Inh,TLK2; [1],0%
CCn1c(-c2cccnc2O)nc2cnccc21 [SB-736715],%Inh,STK16; [1],0%
same,%Inh,STK33; [1],0%
same,%Inh,STK35; [1],0%
same,%Inh,STK36; [1],0%
same,%Inh,STK39; [1],0%
same,%Inh,SYK; [1],0%
same,%Inh,SgK110; [1],0%
same,%Inh,TAK1; [1],0%
same,%Inh,TAOK1; [1],0%
same,%Inh,TAOK2; [1],0%
same,%Inh,TAOK3; [1],0%
same,%Inh,TBK1; [1],0%
same,%Inh,TEC; [1],0%
same,%Inh,TESK1; [1],0%
same,%Inh,TGFBR1; [1],0%
same,%Inh,TGFBR2; [1],0%
same,%Inh,TIE1; [1],0%
same,%Inh,TIE2; [1],6%
same,%Inh,TLK1; [1],0%
same,%Inh,TLK2; [1],0%
